Assay outcomes (PubChem)
D2 antag = HTS Assay for Allosteric Antagonists of the Human D2 Dopamine Receptor: Primary Screen for Antagonists | D(2) dopamine receptor (Homo sapiens), P14416 | HEK293 TREx D2 cells, calcium flux, dopamine EC80 | inhibition, % at 10 µM | 340,000 tested, 2% active | AID 485344, 2010; in the data active means inhibition above about 30%; inactive means below that, where a call was filed
Target sequence (P14416 whole entry, looked up): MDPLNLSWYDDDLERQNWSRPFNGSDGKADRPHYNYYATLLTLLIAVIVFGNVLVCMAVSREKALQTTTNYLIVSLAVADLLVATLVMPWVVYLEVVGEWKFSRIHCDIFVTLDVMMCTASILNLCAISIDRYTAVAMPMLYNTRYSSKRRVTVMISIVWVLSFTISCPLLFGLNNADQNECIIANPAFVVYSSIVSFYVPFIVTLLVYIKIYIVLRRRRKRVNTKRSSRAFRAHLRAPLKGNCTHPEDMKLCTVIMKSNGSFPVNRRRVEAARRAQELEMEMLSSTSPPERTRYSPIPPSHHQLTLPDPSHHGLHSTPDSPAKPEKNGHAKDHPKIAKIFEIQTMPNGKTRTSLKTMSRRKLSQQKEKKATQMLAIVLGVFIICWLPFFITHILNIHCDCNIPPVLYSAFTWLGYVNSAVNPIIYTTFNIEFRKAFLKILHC
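Overnight-induced (tetracycline, 30 C) HEK293 T-REx cells carrying force-coupled D2 receive a no-wash calcium dye, then compound, then EC80 dopamine at 180 s; signals are read kinetically throughout.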
D2 PAM-1 = Beta-Arrestin HTS for Positive Allosteric Modulators of the Human D2 Dopamine Receptor: Potentiators. D(2) dopamine receptor (Homo sapiens), P14416. DiscoveRx D2 beta-arrestin cells, luminescence, 90 min; 100% = 57 uM dopamine signal. potentiation, % (no concentration beside the values). 360,000 tested, 0.23% active; in the data active means potentiation above about 50%; inconclusive means mostly about 30% to 49%
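D2 cells co-treated with compound plus 50 nM dopamine (EC20) for 90 min at 37 deg C to detect potentiation. Beta-arrestin recruitment was read as enzyme-fragment luminescence after 1 h at ambient temperature. Full response was set by 57 uM dopamine.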
D2 PAM-2 = HTS Assay for Positive Allosteric Modulators of the Human D2 Dopamine Receptor: Primary Screen for Potentiators; D(2) dopamine receptor (Homo sapiens), P14416; HEK293 T-REx D2, calcium flux, EC20 dopamine potentiation; potentiation, % at 10 µM; 340,000 tested, 0.34% active;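 active means potentiation over 3 SD above the plate norm, cut at about 30% in these data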
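Potentiation of an EC20 dopamine calcium response is measured in a force-coupled, tetracycline-inducible Hek293 Trex D2 line. Compound-only kinetic reads over 180 s flag agonists before dopamine addition.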
D2 ag-1 = Beta-Arrestin HTS for Positive Allosteric Modulators of the Human D2 Dopamine Receptor: Agonists; D(2) dopamine receptor (Homo sapiens), P14416; DiscoveRx PathHunter D2 beta-arrestin, luminescence, 90 min; 100% = 57 uM dopamine signal; activation, % (test concentration not listed); 360,000 tested, 0.084% active; in the data active means activation above about 40%; inconclusive means between about 15% and that limit
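DiscoveRx PathHunter D2 beta-arrestin cells (2,100/well) attached overnight, then compound-stimulated 90 min at 37 C in HBSS/10 mM HEPES/0.1% Tween-20 buffer; beta-galactosidase complementation read by luminescence after 1 h at ambient temperature. Dopamine 57 uM final (EC100) as control.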
D2 ag-2 = HTS Assay for Allosteric Agonists of the Human D2 Dopamine Receptor: Primary Screen for Agonists | D(2) dopamine receptor (Homo sapiens), P14416 | HEK293 T-REx D2 cells, calcium flux agonist mode | activation, % at 2 µM | 340,000 tested, 0.53% active | AID 485358, 2010;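 active means activation over 3 SD above normal in the single-dose calcium agonist read, cut at about 30% in these data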
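Tetracycline-induced HEK293 Trex cells with D2 receptor force-coupled to calcium signaling, plated overnight at 30 C and loaded with no-wash calcium dye. Calcium flux read kinetically for 180 s after compound addition; responses flag agonists.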
Large screens that a line does not name were inactive. Only some compounds are listed: those with a hit (about 2.4% of all), similar ones and a draw of the others.

O=[N+]([O-])c1cccc(C2Nc3cccc4cccc(c34)N2)c1	D2 PAM-1 105.4, D2 ag-1 inconclusive
COc1ccc(CCNC(=O)COC(=O)c2ccc(N3CCCC3=O)cc2)cc1OC	none
CC(=O)Nc1sc(N/N=C\c2ccc(O)cc2)nc1-c1cccs1	none
CS(=O)(=O)N(CCc1ccccc1)CC(N)=O	D2 antag 31.3
N=c1oc2c3c4c(cc2cc1C(=O)Nc1ccccc1)CCCN4CCC3	D2 antag 71, D2 ag-2 95
O=C(NCc1cccnc1)c1cn(-c2ccccc2)nc1-c1ccccc1	D2 antag 43.9
CCn1c(CN2CCCCC2)nc2cc(S(=O)(=O)N3CCCCC3)ccc21	D2 antag 54.7
COCC(=O)N/N=C/c1c(C)[nH]n(-c2ccccc2)c1=O	D2 PAM-2 33
COc1ccc(CCNC(=O)C(CC(C)C)N2Cc3ccccc3C2=O)c(OC)c1OC (configuration not stated)	none (no result: D2 antag, D2 PAM-1, D2 ag-1)
CCCCn1c(SCC(=O)c2cc(OC)ccc2OC)nc2cc(S(N)(=O)=O)ccc21	none
CCCn1c2ccccc2c2nc3ccccc3nc21	D2 PAM-2 47
COc1ccc(-c2nc(CCNC(=O)c3ccccc3)cs2)cc1OC	none (no result: D2 antag, D2 PAM-1, D2 ag-1, D2 ag-2)
CCOC(=O)c1c(C)[nH]c(CCC(=O)Nc2c(Cl)cc(OC)cc2OC)c1C	none (no result: D2 antag, D2 PAM-1, D2 ag-1)
O=C(CCl)Nc1cccc(S(=O)(=O)NC2=NCCCCC2)c1	none (no result: D2 antag, D2 PAM-2, D2 ag-2)
Cc1ccc(C)c(NC(=O)CN(C)C(=O)c2ccc3c(=O)n4c(nc3c2)CCC4)c1	D2 antag 32.7
CC1CN(CC(=O)c2c(N)n(Cc3ccccc3)c(=O)n(C)c2=O)CC(C)O1 (configuration not stated)	D2 antag 36
CCOC(=O)c1ccc(NC(=O)CN(Cc2ccc(C)cc2)S(=O)(=O)c2ccc(C)cc2)cc1	none (no result: D2 antag, D2 PAM-1, D2 ag-1)
Cc1ccc(NC2=Nc3ccccc3CC2)cc1	D2 antag 61
COc1ccc(/C=N/NC(=O)COc2ccc3ccccc3c2)c(C(=O)O)c1OC	none
CCOC(=O)N1CCc2c(sc(NCc3ccc(OC)c(Br)c3)c2C(=O)Nc2cc(OC)ccc2OC)C1	none (no result: D2 antag, D2 PAM-1, D2 ag-1)
Cc1ccc(C)c(SCC(=O)Nc2cc(S(=O)(=O)N3CCOCC3)ccc2C)c1	D2 antag 53.1
Cc1ccc(NS(=O)(=O)c2ccc3c(c2)CCC(=O)N3)cc1	D2 antag 65
CC1CCCCC1NC(=O)CN1CCN(Cc2ccccc2Cl)C1=O (configuration not stated)	none
O=S(=O)(c1ccccc1)N1CCC(N2CCN(c3ccccc3)CC2)CC1	D2 antag 70.7, D2 ag-2 74.0 (no result: D2 PAM-1, D2 ag-1)
COc1ccccc1CNS(=O)(=O)c1c(C(=O)N2CCCC2)c(C)n(C)c1C	none
Cc1[nH]c2ccccc2c1/C=N/Nc1ccc(F)cc1F	D2 antag 31 (no result: D2 PAM-1, D2 ag-1)
COc1ccc(C2CC(=O)c3cc(-c4nc(-c5ccc(Cl)cc5)c(C)s4)c(=O)[nH]c3C2)cc1 (configuration not stated)	none (no result: D2 antag, D2 PAM-1, D2 ag-1, D2 ag-2)
CC1(C)Cc2c(c(N3CCOCC3)nc3sc(C#N)c(N)c23)CS1	D2 antag 38.1
CCC1=C(OC(=O)N(CC)CC)N2C(=O)OC(=NCC(=O)OC)[C@]2(Cc2ccccc2)[C@H]2C1=CC[C@H]1C(=O)NC(=O)[C@H]12	D2 antag 53.2
COc1cccc(-c2nc(SCc3cccc(Br)c3)n3[nH]c(=O)cc3n2)c1	none (no result: D2 antag, D2 PAM-1, D2 ag-1)
COc1ccnc(Oc2ccc(F)cc2)c1C(=O)N/C=N/OCc1cccc(F)c1	none
Cc1c(Cl)c(C(=O)NNC(=S)NCc2ccco2)nn1C	D2 antag 35
CCOc1ccc(-n2cc(-c3ccccc3)c3c(N4CCN(c5ccccc5OC)CC4)ncnc32)cc1	none (no result: D2 antag, D2 PAM-1, D2 ag-1)
CCOC(=O)c1cnn(-c2ccc(C(=O)Nc3cc(OC)c(OC)c(OC)c3)cc2)c1N	none (no result: D2 antag, D2 PAM-1, D2 ag-1)
CCOC(=O)NN1C(=O)c2ccccc2NC1c1ccccn1 (configuration not stated)	D2 antag 38 (no result: D2 PAM-2)
Cc1ccc(S(=O)(=O)N(C)C)cc1NC(=O)COC(=O)c1n[nH]c(=O)c2ccccc12	D2 antag 52
